Shown are actives, neighbours in structure and some others; about 2.3% of the full set was active somewhere.
YjeE inh: displaces an ADP probe from E. coli YjeE (TsaE); purified YjeE enzyme, qHTS inhibition assay; Potency, µM; 0.05% of 71,000 active; AID 605
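Purified YjeE (10 uM) with BODIPY Texas Red-labeled ADP probe (2 uM); compounds pin-transferred, 15 min at room temperature. Binding inhibition read as decreased fluorescence polarization; ADP titration as control.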
Tau filament bind: tau filament binding; P10636; recombinant tau filaments, thioflavin S fluorescence, 15 h; filaments grown with octadecylsulfate alongside compound; Potency, µM (titrated, usually from 57.1 µM), for inactives: top-dose activity change, negative = inhibition; 2% of 71,000 active;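 note: potency is the fitted concentration of half-maximal effect; % is set by controls: 0 for no effect and ±100 for the full control effect; actives lower thioflavin S fluorescence by blocking filaments or displacing dye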
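Assay mix: 1 uM His-tagged tau, 30 uM sodium octadecylsulfate, thioflavine S dye in HEPES/NaCl/DTT buffer. Compound is added prior to the inducer. Fluorescence after 15 h at 37 C.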
Hsp90 Hop PPI: changes Hsp90-Hop TPR2A binding signal, up or down | 0.44% of 71,000 active | Potency, µM (doses to about 57 µM), inactives show at the top dose activity change, negative = inhibition | AID 595 | AlphaScreen TPR2A-His6 binding biotin-Hsp90 C-terminal peptide; active = well fitted curve in either direction with a large enough effect; inconclusive = small, poorly fitted or top-dose-only effect, or another doubt; note: potency is the fitted concentration of half-maximal effect; % is set by controls: 0 for no effect and ±100 for the full control effect
BRCT PPI green: BRCA1 BRCT-phosphoprotein interaction inhibition; 0.05% of 75,000 active; AID 875; BRCA1 BRCT-phosphopeptide binding, green fluorescence polarization; Potency, µM (doses to about 76.9 µM), for inactives: top-dose activity change, negative = inhibition, actives largely listed as inhibitors; P38398;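 note: potency is the fitted concentration of half-maximal effect; plate controls were peptide without protein for full effect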
Target sequence (P38398 whole entry, looked up): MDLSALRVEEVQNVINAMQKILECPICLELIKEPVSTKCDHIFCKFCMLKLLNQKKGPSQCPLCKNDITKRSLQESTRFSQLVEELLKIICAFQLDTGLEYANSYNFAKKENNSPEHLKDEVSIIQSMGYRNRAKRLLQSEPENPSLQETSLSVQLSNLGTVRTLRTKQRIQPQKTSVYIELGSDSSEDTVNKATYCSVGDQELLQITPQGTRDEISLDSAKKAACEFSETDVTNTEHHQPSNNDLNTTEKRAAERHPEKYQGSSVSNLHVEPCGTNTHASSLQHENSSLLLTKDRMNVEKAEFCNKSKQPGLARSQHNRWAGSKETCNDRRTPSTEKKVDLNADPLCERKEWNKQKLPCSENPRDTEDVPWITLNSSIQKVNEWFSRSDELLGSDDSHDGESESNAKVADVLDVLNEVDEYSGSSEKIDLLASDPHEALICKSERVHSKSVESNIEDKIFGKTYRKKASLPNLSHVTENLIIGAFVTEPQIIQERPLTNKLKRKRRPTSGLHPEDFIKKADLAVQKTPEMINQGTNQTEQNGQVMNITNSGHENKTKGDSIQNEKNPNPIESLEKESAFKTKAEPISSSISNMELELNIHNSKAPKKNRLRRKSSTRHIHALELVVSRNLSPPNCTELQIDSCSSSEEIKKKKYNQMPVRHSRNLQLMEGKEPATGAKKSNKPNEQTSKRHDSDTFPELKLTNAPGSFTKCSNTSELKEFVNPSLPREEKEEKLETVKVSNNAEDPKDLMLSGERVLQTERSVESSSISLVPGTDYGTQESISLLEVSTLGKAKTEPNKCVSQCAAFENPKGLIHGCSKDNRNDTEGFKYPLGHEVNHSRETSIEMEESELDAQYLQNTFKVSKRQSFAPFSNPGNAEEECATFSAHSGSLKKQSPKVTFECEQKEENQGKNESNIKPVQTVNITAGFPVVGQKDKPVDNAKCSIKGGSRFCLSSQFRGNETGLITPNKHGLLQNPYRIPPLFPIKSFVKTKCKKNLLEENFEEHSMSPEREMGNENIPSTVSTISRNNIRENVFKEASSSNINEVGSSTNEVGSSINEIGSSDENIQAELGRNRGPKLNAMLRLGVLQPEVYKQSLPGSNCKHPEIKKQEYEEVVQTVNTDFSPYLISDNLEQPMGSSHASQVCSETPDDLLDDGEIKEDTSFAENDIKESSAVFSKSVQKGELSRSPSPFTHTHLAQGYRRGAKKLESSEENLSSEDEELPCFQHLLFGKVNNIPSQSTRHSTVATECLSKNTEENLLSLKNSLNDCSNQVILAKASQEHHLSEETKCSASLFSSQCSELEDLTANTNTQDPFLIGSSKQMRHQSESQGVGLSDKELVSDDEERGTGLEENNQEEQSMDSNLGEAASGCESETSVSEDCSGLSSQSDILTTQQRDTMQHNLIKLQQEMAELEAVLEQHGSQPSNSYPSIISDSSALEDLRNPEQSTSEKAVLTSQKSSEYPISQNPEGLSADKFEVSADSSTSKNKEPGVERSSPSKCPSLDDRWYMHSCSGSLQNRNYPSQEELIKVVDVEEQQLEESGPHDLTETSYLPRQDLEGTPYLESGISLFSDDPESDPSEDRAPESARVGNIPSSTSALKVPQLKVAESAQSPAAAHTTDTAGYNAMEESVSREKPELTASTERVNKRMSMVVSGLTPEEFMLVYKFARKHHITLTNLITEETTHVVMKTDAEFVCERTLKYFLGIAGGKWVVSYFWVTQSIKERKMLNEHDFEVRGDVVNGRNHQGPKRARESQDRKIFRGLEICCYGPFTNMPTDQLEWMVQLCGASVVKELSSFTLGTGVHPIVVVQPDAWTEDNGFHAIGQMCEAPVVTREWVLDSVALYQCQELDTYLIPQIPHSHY
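Compounds were incubated for 12 min at room temperature with a complex of 100 nM fluorescein-tagged pBACH1 decapeptide and 250 nM His-tagged BRCT protein. Buffer was phosphate pH 7.3 with EDTA, DTT and Tween 20. Disruption of binding lowers the polarization signal.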
Pol III holo inh: blocks replication by bacterial DNA polymerase III holoenzyme. reconstituted DNA polymerase III holoenzyme replication, biochemical. Potency, µM (series often up to 57.1 µM), for the others: at the highest dose activity change, negative = inhibition. 0.25% of 71,000 active; note: potency is the fitted concentration of half-maximal effect; % is set by controls: 0 for no effect and ±100 for the full control effect
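Reconstituted *E. coli* holoenzyme (0.35 nM Pol III, 1 nM beta, 154 nM SSB, 2 nM primase) was preincubated with compound for 15 min at RT. Synthesis on 1.4 nM ssM13Gori ran 35 min, then was stopped with PicoGreen/EDTA and read as dsDNA fluorescence.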
BRCT PPI red: BRCT-phosphoprotein interaction inhibition (red fluorophore); P38398; BRCT-phosphopeptide binding, red fluorescence polarization; Potency, µM (titrated, usually from 76.9 µM), for the others: at the top dose activity change, negative = inhibition, hits mostly inhibitors; 0.03% of 75,000 active; note: % is set by controls: 0 for no effect and ±100 for the full control effect
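Rhodamine-labelled pBACH1 10-mer (100 nM) bound to BRCT domain (100 nM) at pH 7.3; compounds incubated 12 min room temperature, polarization read. Free peptide defines full inhibition; unlabelled decapeptide titrated as control.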
An asterisk follows results filed as active; i = inactive; ? = inconclusive; nt = no result shown; ! = repeats disagree; [ ] = another dose, or the depositor's remark. Unless noted, calls come from the whole dose curve; as a rule, active = well fitted curve in the direction sought with a large enough effect; inconclusive = small, poorly fitted or top-dose-only effect, or another doubt; inactive = no such curve, though single readings can be large; an effect the other way counts as inactive or inconclusive.

SMILES | YjeE inh | Tau filament bind | Hsp90 Hop PPI | BRCT PPI green | Pol III holo inh | BRCT PPI red
CN(Cc1ccco1)c1ncncc1-c1ccc2c(c1)OCO2 | i | -6% | -11% | -3% | -6% | 0%
O=C(Nc1c(F)cc(F)cc1Br)c1cc(-c2ccco2)on1 | i | -9% | -4% | 3% | 2% | -1%
CC(C)c1ccccc1OCCCCCNCCO | i | 13µM* | 7% | 2% | -1% | 1%
CN(C)Cc1ccccc1-c1nc(NC2CCNCC2)c2ccccc2n1 | i | 27% | -1% | 0% | 25µM* | -1%
O=C(c1ccco1)N1CCC2(CC1)CCN(c1ccccn1)CC2 | i | -2% | 0% | -5% | -11% | 0%
O=C(Nc1ccc(F)cc1F)c1cc(-c2ccco2)on1 | i | 20µM* | 0% | 8% | 1% | 1%
COc1ccc(O[C@H]2C=C[C@@H](c3ccccc3)O[C@H]2COC(=O)CC/C(C)=N\OC[C@@H](O)COCc2ccco2)cc1 | nt | nt | nt | 2%[15.4 µM] | nt | 1%[15.4 µM]
COC(=O)CCCCC(=O)C1C(=O)CC(C)(C)C(C(=O)OC)C1=O (stereo not drawn) | i | -1% | -4% | 1% | -4% | 1%
FC(F)C(F)(F)C(F)(F)C(F)(F)c1cc(-c2ccccc2)n[nH]1 | i | 10µM* | 3% | -10% | -7% | -4%
Cc1cc(C)cc(C(=O)N(C)[C@H](Cc2ccc(-c3ccccc3)cc2)C(=O)N[C@@H](Cc2c[nH]c3ccccc23)C(=O)O)c1 | i | ? | -13% | -1% | -2% | -1%
COc1ccc2c(c1)CCC1[C@@H]2CCC2(C)[C@@H](NCCCCCCN3C(=O)C=CC3=O)CC[C@@H]12 (stereo partly drawn) | i | ? | -9% | -4% | -4% | -1%
COc1ccc(-c2nc3cnc(N4CCN(C)CC4)nc3n(-c3ccc(OC)cc3)c2=O)cc1 | i | 98% | ? | 0% | -3% | -1%
N=c1c(C(=O)NCc2ccc(F)cc2)cc2c(=O)n3ccccc3nc2n1CC1CCCO1 (stereo not drawn) | i | 3.2µM* | -2% | 1% | -3% | 1%
COc1ccc(NC(=O)N2CC3(CCN(C(=O)c4c(C)noc4C)CC3)C2)cc1 | i | -1% | -1% | -1% | -6% | 0%
C=C1C(=O)OC2CC1C(OC(C)=O)CC(C)=CCCC(C)=CCC[C@@]2(C)O (stereo partly drawn) | nt | nt | nt | 0%[3.08 µM] | nt | 1%
CC(C)n1c(Nc2ccccc2)nc2ccccc21 | i | -2% | -7% | -1% | -4% | 1%
COC(=O)[C@@]1(Cc2ccc(OC)cc2)[C@H]2c3cc(C(=O)N(C)C)n(Cc4cccc5ccccc45)c3C[C@H]2CN1C(=O)c1ccccc1 | i | 22% | -27% | -1% | -7% | -1%
COc1ccc2ccccc2c1C1CC(=O)N2CN(Cc3ccco3)CSC2=C1C#N (stereo not drawn) | i | 7.9µM* | -5%[2.3 µM] | -1% | -7% | 0%
Cc1cc2nc3c(=O)[nH]c(=O)nc-3n(CC(O)C(O)C(O)CO)c2cc1C (stereo not drawn) | i | i | -6% | 13µM*! | 227% | -9%
CCOc1cc(N2CCOCC2)c(OCC)cc1NC(=O)CCS(=O)(=O)c1ccc(Cl)cc1 | i | 25µM* | -12% | -1% | -2% | -1%
CN1/C(=C\C(=O)C(F)F)C(C)(C)c2ccccc21 | i | -4% | 12% | -3% | -7% | -2%
C[N+]1(C)CCO[C@](O)(c2ccccc2)C1 | i | 6%[11.4 µM] | -4%[11 µM] | 1%[15.4 µM] | -11%[11.4 µM] | 0%[15.4 µM]
CCCOc1ccc(N2C(=O)CC(N(O)c3ccccc3)C2=O)cc1 (stereo not drawn) | i | 25µM* | -3% | 0% | 5% | 1%
CCc1cccc(NC(=O)Cn2cc3c(n2)CCCC3)c1 | i | -13% | -1% | 0% | -2% | 0%
COc1cccc2c1C(=O)c1c(O)c3c(c(O)c1C2=O)C[C@@](O)(C(C)=O)C[C@@H]3O[C@H]1C[C@H](N)[C@H](O)[C@H](C)O1 | i | 0.13µM* | ? | 9% | 0.16µM* | 16µM*
SMILES | YjeE inh | Tau filament bind | Hsp90 Hop PPI | BRCT PPI green | Pol III holo inh | BRCT PPI red
c1nc(N2CCCC2)c2[nH]cnc2n1 | i | 2% | 1% | -2% | -1% | -1%
Cc1ccc2c(c1)c1c3n2CCN=C3CCC1 | i | 13µM* | -9% | 0% | 0% | 1%
N#C[C@@H](Cc1ccc(O)c(O)c1)C(=O)N1CCc2ccccc21 | i | -5% | 6.3µM* | -4% | -13% | 1%
N#Cc1c(-n2cccc2/C=N/O)sc2c1CCCC2 | i | -8% | -9% | 0% | -1% | 2%
Nc1ccc(C(=O)c2ccc3c(c2)OCCO3)cc1N | i | 33% | -9% | 0% | 4% | -1%
CN1CCc2nc(N)nc(-c3nc(N)nc4c3CN(C)CC4)c2C1 | i | 2%[11.4 µM] | 1%[11 µM] | -1%[15.4 µM] | -4%[11.4 µM] | -2%[15.4 µM]
CCOC(=O)c1cc2c(=O)n3ccccc3nc2n(Cc2ccccc2)c1=N | i | 1.6µM* | 0% | -2% | -2% | 2%
COc1ccc2cc3c(N)c(C(=O)N4CCCC4)sc3nc2c1 | i | 20µM* | -5% | 1% | -11% | -1%
Nc1c2ccccc2nc2ccccc12 | i | 6% | -3% | 0%[3.08 µM] | 40µM* | 0%
COc1cccc(-c2nc(NC3CCNCC3)c3ccccc3n2)c1 | i | -10% | 3% | -1% | 32µM* | -6%
CC#C[C@@]1(O)CC[C@@H]2[C@@H]3CCC4=CC(=O)CCC4=C3[C@@H](c3ccc(N(C)C)cc3)C[C@]21C | i | 32µM* | ? | nt | -2% | nt
CCCC[C@@H]1C[C@H]1[C@@H](NP(=O)(c1ccccc1)c1ccccc1)c1ccccc1OC | i | -18% | 0% | -1% | -1% | -2%
CC/C=C1/OC(=O)c2ccccc21 | i | 5% | 3% | -2% | 0% | -1%
O=C(Nc1ccc(O)cc1)C1CC=CCC1 (stereo not drawn) | ? | 13µM* | ? | 1% | -5% | -7%
C[C@H]1/C=C\CC(=O)OC[C@H](C)C(=O)N2CCC[C@@H]2C(=O)OC1 | nt | nt | nt | -2%[15.4 µM] | nt | 2%[15.4 µM]
COC(=O)[C@@H]1CC[C@H](C)[C@@H](c2ccc(C)cc2)N1C(=O)c1ccc(/C=N\OCC[C@@H]2C=C[C@H](OC(C)=O)[C@H](COC(C)=O)O2)cc1 | nt | nt | nt | -4%[15.4 µM] | nt | 1%[15.4 µM]
Clc1ccc(-c2nnc3sc(-c4ccccn4)nn23)cc1 | i | 1% | -4% | -2% | 0% | -1%
CN(C)c1ccc(N=Nc2cccc3ccoc23)cc1 | i | 4µM* | 4µM* | 1%[15.4 µM] | -8%[11.4 µM] | -2%[15.4 µM]
CCOC(=O)C1CCCN(C(=O)c2cc(Nc3ccc(OC)c(OC)c3)nc3ccccc23)C1 (stereo not drawn) | i | -27% | -15% | -3% | -5% | -2%

Screening data as filed in PubChem BioAssay.
